# Beta apoptosis: inhibitors of cytokine-induced beta cell apoptosis, primary screen, luminescence | INS-1E cytokine-induced death, ATP luminescence, 48 h; percent of positive-control rescue, neutral wells zero | protection from apoptosis, % (test concentration not listed) | 300,000 tested, 0.8% active;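 active = Every replicate reaches about 75%, or at least half do and their mean reaches it too, limit read from the data; inconclusive = At least half of replicates reach the limit but their mean does not; inactive = Under half of replicates reach the limit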;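 also: 0% = cytokine-treated negative control wells and 100% = positive control rescue; higher means more ATP so stronger rescue from cytokine killing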
# CSC inhib: cancer stem cell viability inhibitors, primary screen, luminescence | inhibition, % at 7.5 µM | cancer stem cell-like cells viability | 300,000 tested, 1.1% active; in the data active = inhibition above about 75%; inconclusive = no clear call, values can overlap the other calls; tested in HMLE shEcad cells
# Calb FLC: C. albicans growth inhibition with fluconazole, primary screen, CaCi-2 strain, Alamar Blue fluorescence. 300,000 tested, 0.57% active. growth inhibition, % (test concentration not listed). C. albicans CaCi-2 (fluconazole-resistant clinical isolate) + fluconazole, 48 h;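 active = growth inhibition above about 58% in most replicates, limit read from the data, passing the limit was not always enough; inconclusive = exactly half the replicates above a set limit; inactive = most replicates below a set limit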;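 also: all wells also contain fluconazole at 8 µg/ml as a sub-toxic cotreatment; 0% = median of DMSO wells and 100% = median of geldanamycin control wells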
# PfHsp90 set2: growth inhibition of PfHsp90-expressing yeast, primary screen, antimalarial PfHsp90 inhibitor project, S. cerevisiae, BacTiter-Glo luminescence, single point, set 2; BacTiter-Glo ATP, 48 h; yeast lacking PDR1 and PDR3 efflux regulators; inhibition, % at 9.4 µM; 310,000 tested, 0.32% active; AID 504621, 2011;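 active = every replicate shows inhibition above about 80%, whatever the replicate mean, limit read from the data; inconclusive = mean inhibition reaches the set limit but some replicate falls short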;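 also: 0% = DMSO neutral controls and 100% = 20 µM radicicol positive controls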
# Shn3 inh set2: reduction of Shn3 3'UTR firefly luciferase signal, primary screen, Schnurri-3 inhibitor project, cell-based, Clone20 osteoblasts, set 2. Clone20 osteoblast Shn3 3'UTR firefly luciferase, 24 h. inhibition, % at 12.5 µM. 360,000 tested, 0.52% active. AID 588674, 2011;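 active = mean inhibition of at least 75% with every replicate also reaching 75%; inconclusive = mean inhibition at least 75% but some replicate below; inactive = mean inhibition below 75%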;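 also: 0% = median of neutral control wells and 100% = pilot-screen positive control compound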
# * hit, by the source's call; ? = inconclusive; . = no result shown. The list is not random: actives were taken first. Their share in the collection is about 2.2%.
SMILES,Beta apoptosis,CSC inhib,Calb FLC,PfHsp90 set2,Shn3 inh set2
COc1ccc(-c2nc3ccc(Cl)cn3c2NC2CCCCC2)cc1SC1CCCCC1,.,.,.,14.2,15.4
Cc1ccc2c(c1)c1c(n2CC(O)CNC2CCCCC2)CCCC1 (stereo not given),21.4,77.1*,-14.0,25.4,14.4
CCN(CC)S(=O)(=O)c1cc(NC(=O)CNc2cccc(S(=O)(=O)N3CCCC3)c2)ccc1C,88.8*,-4.4,-5.0,.,91.4*
COc1ccc(NC(=O)CN(C)C(=O)C(C)N2C(=O)c3ccccc3C2=O)cc1 (stereo not given),0.5,-2.4,0.3,.,-7.0
CC(=O)Nc1ccc2[nH]c3ccccc3c2c1,-1.4,21.1,-4.4,1.2,-8.9
FC(F)(F)c1nc(-c2ccncc2)ncc1-c1nnnn1-c1ccccc1,5.0,-1.9,16.3,-20.2,1.4
CCOC(=O)c1c(C)[nH]c(C(=O)N/N=C\c2ccccc2O)c1C,76.9*,79.4*,-3.9,2.1,53.6
C=C1C(=O)C2=CC1CCC(=O)C1(C)CCC(OC(C)=O)C(C)(C)C1CC2O (stereo not given),.,.,.,-46.4,83.6*
CCOc1cc(C=O)cc(N=Nc2cccc([N+](=O)[O-])c2)c1O,3.0,3.6,104.1*,-9.0,0.2
Cc1nc(NC(=O)C23CC4CC(CC(C4)C2)C3)sc1Cc1ccc2c(c1)OCO2,101.5*,70.6,17.3,-15.4,16.0
Cn1c(N)c(C(=O)CSc2nnc(NC3CCCCC3)s2)c(=O)n(C)c1=O,.,.,.,.,-3.4
CC(C)(C)c1ccc(C(=O)Nc2nnc(Cc3c[nH]c4ccccc34)s2)cc1,3.9,96.3*,17.4,-7.2,8.1
CCn1cc(C(=O)O)c(=O)c2cc(F)c(N/N=C/c3ccccc3[N+](=O)[O-])cc21,97.2*,21.7,-18.7,-8.4,43.3
CS(=O)(=O)N1CCC(C(=O)NCc2ccc(Cl)cc2)CC1,-1.3,10.3,4.5,9.5,-15.8
Cc1ccc(-c2nc3ccccc3c(=O)n2O)cc1,-1.3,-4.2,5.4,24.1,-1.8
CC(=O)Nc1cccc(N)c1,-0.8,-7.2,.,-39.9,14.8
O=C1c2ccc(Cl)cc2S(=O)(=O)c2cccc(C(=O)N3CCC(Cc4ccccc4)CC3)c21,2.9,123.3*,.,-9.9,-11.9
Cn1c(O)c(N=NC(=S)Nc2ccccc2F)c2cc(S(=O)(=O)N3CCOCC3)ccc21,.,.,-16.1,-4.2,72.1
Cc1cc(S(=O)(=O)NCc2ccncc2)c(C)cc1Br,74.7*,-3.2,6.8,-27.0,84.8
Cc1cccnc1Nc1nc(-c2ccccn2)cs1,100.7*,100.6*,-5.1,106.0*,28.4
COc1ccc(-c2cc(C(=O)OCC(=O)c3ccc(C)c([N+](=O)[O-])c3)c3ccccc3n2)cc1,-3.3,11.1,2.7,-0.2,-39.8
CCCc1ccc(-c2cc(NC(=O)CSc3nnc(N)s3)n(-c3ccccc3)n2)cc1,7.3,85.1*,?,38.6,-55.7
CCCCCCSc1ccc([C@H]2N[C@@](CC(C)C)(C(=O)OC)[C@H]3C(=O)N(CC)C(=O)[C@@H]23)cc1,60.2,44.0,-10.9,-10.6,27.7
O=C(c1ccc(N2CCN(C(=O)c3cccc(F)c3)CC2)cc1)c1cccc(F)c1,4.6,8.2,-7.8,-14.6,40.5
Cc1ccccc1N1CC(O)(c2cccs2)[N+]2=C1CCCC2 (stereo not given),-0.6,10.2,-14.1,20.3,1.1
SMILES,Beta apoptosis,CSC inhib,Calb FLC,PfHsp90 set2,Shn3 inh set2
C=CCn1c(O)c(N=NC(=S)Nc2ccccc2C)c2cc(S(=O)(=O)N3CCOCC3)ccc21,54.9,30.6,105.9*,-13.3,42.7
O=C1c2ccccc2C(=O)N1SC1CCCCC1,7.2,3.9,-1.6,105.8*,31.3
CC(C)(C)n1nnnc1C(c1cccs1)N1CCCC2(CCCCC2)C1 (stereo not given),-3.5,27.9,?,-3.9,85.3*
CC[n+]1c(C=C2C=C(C)OC(C)=C2)sc2ccccc21,.,.,108.4*,-8.9,77.4
COc1ccc(CN2CCNC(=O)C2CC(=O)N(C)CCCN2CCOCC2)cc1C (stereo not given),-1.5,-4.9,-9.2,18.3,-6.8
CCc1cc(C(=O)N(CCCOC)c2c(N)n(Cc3ccccc3)c(=O)[nH]c2=O)sc1C,1.6,-1.7,-0.7,7.9,7.9
O=C(/C=C/N1CCOCC1)c1ccc(-c2ccccc2)cc1,-0.6,11.6,2.4,105.9*,-23.6
CCc1ccc(O)c(CNCCNCc2cc(CC)ccc2O)c1,23.2,12.7,-8.2,-10.5,86.2*
CCOc1ncccc1C(=O)NCCc1ccc(Cl)cc1,1.7,2.1,.,-7.3,5.0

# Screens from PubChem BioAssay.
